# Assay results taken from PubChem BioAssay (NCI).
# About 83,000 compounds went through this panel and 20% of them were active in at least one assay; those are over-represented in the sample as a whole.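 In brief: 96-well plates, 48 h treatment, single concentration, percent growth endpoint.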 A number with no mark means an inactive call. The source made the active and inactive calls. Rule for the calls: active = growth percent below 10; inactive = the rest.
# Legend:
# Test in all cases: NCI-60 one-dose screen, 48 h (100 = growth as untreated, 0 = no growth, -100 = all killed)
# Conditions in all cases: 10 µM unless noted
# NCI-H23 lung = tested on: NCI-H23 lung
# NCI-H226 lung = tested on: NCI-H226 lung
# NCI-H322M lung = tested on: NCI-H322M lung
# HOP-62 NSCLC = tested on: HOP-62 NSCLC
# NCI-H460 lung = tested on: NCI-H460 lung
# HOP-92 NSCLC = tested on: HOP-92 NSCLC
# NCI-H522 lung = tested on: NCI-H522 lung
# A549/ATCC NSCLC = tested on: A549/ATCC NSCLC
# 786-0 renal = tested on: 786-0 renal
# COLO 205 colon = tested on: COLO 205 colon
# DU-145 prostate = tested on: DU-145 prostate
# K-562 leukemia = tested on: K-562 leukemia
# MALME-3M melanoma = tested on: MALME-3M melanoma
# MDA-MB-231 breast = tested on: MDA-MB-231 breast
# RXF 393 renal = tested on: RXF 393 renal
# SF-268 CNS = tested on: SF-268 CNS
# SF-295 CNS = tested on: SF-295 CNS
# SF-539 CNS = tested on: SF-539 CNS
# M14 melanoma = tested on: M14 melanoma
# UACC-257 melanoma = tested on: UACC-257 melanoma
Compound,growth (NCI-H23 lung),growth (NCI-H226 lung),growth (NCI-H322M lung),growth (HOP-62 NSCLC),growth (NCI-H460 lung),growth (HOP-92 NSCLC),growth (NCI-H522 lung),growth (A549/ATCC NSCLC),growth (786-0 renal),growth (COLO 205 colon),growth (DU-145 prostate),growth (K-562 leukemia),growth (MALME-3M melanoma),growth (MDA-MB-231 breast),growth (RXF 393 renal),growth (SF-268 CNS),growth (SF-295 CNS),growth (SF-539 CNS),growth (M14 melanoma),growth (UACC-257 melanoma)
Cn1c(=O)c2c(nc(Br)n2CC(=O)Nc2ccc(F)cc2)n(C)c1=O,95.8%,103%,111%,96.9%,109%,87.6%,81.3%,92.5%,95.3%,104%,109%,104%,103%,90.1%,108%,108%,108%,100%,99.7%,
COC(=O)[C@]12CC[C@@H](C)[C@H](C)[C@@H]1C1=CC[C@@H]3[C@@]4(C)C[C@@H](O)OC[C@](C)(C=O)C4C(=O)C[C@@]3(C)[C@]1(C)CC2 (stereo partly specified),5.09% (active),-21.5% (active),27.6%,13%,-13% (active),-28.6% (active),-41.9% (active),7.39% (active),2.91% (active),-94.4% (active),14.5%,3.89% (active),-8.79% (active),-14.9% (active),-7.01% (active),34.9%,1.62% (active),7.45% (active),6.13% (active),
c1ccc(CN2C(c3ccccc3)=Nc3ccccc3C2c2c[nH]c3ccccc23)cc1 (stereo unspecified),27.4%,59.3%,60.6%,47.1%,43.4%,-2.7% (active),51.7%,65.5%,46.7%,18.3%,85.4%,4.88% (active),55.1%,26.7%,42.9%,71.2%,45.6%,58.1%,28.9%,
COC(=O)CCCCCn1c2ccccc2c2c3c(c4c5ccccc5[nH]c4c21)C(=O)N(O)C3=O,44.1%,74.4%,62.4%,26%,33.4%,79.4%,-60% (active),80.3%,76.6%,36.5%,80.6%,23.8%,96%,41.8%,64.9%,45.6%,59.6%,25.3%,39.5%,
COc1cccc(-c2nn(-c3ccccc3)cc2-c2ccnc(NCCCNS(=O)(=O)c3cccc(F)c3)c2)c1,30.2%,21.7%,53.9%,54.1%,24.5%,6.39% (active),9.36% (active),27.4%,31.6%,11.9%,53.6%,6.28% (active),35.1%,5.9% (active),15.8%,46.8%,7.99% (active),51.9%,21%,
O=C1CNCCN1,96.4%,97.1%,106%,114%,105%,105%,90.9%,93.4%,100%,122%,107%,101%,104%,97.9%,98.5%,107%,97.4%,95.8%,105%,
CC[C@]12C=CCN3CC[C@@]4(c5cc([C@H]6CCC(=O)N6)c(OC)cc5N(C)[C@H]4[C@@](O)(C(=O)OC)[C@@H]1OC(C)=O)[C@@H]32,100% [2.5 µM],92.7% [2.5 µM],99.8% [2.5 µM],98.1% [2.5 µM],107% [2.5 µM],98.5% [2.5 µM],93% [2.5 µM],100% [2.5 µM],104% [2.5 µM],108% [2.5 µM],119% [2.5 µM],105% [2.5 µM],97.5% [2.5 µM],98.7% [2.5 µM],113% [2.5 µM],116% [2.5 µM],100% [2.5 µM],92.4% [2.5 µM],95.5% [2.5 µM],
CC(=O)O[C@@H]1CCN2C(=O)N(C)c3ccccc3[C@@H]2C1,98.7%,109%,108%,104%,104%,111%,96.4%,95%,101%,114%,121%,93.5%,94.7%,111%,115%,113%,88.9%,97.7%,101%,
COC(=O)[C@]12CC[C@@H](C)[C@H](C)[C@@H]1C1=CC[C@@H]3[C@@]4(C)C[C@@H](OC(C)=O)[C@H](O)[C@@](C)(CO)[C@@H]4[C@H](O)C[C@@]3(C)[C@]1(C)CC2,-82% (active),-48.6% (active),-93.2% (active),-89.8% (active),-72.6% (active),-87.7% (active),-90.3% (active),-88.3% (active),-77.3% (active),-87.8% (active),-100% (active),-62.7% (active),-69.1% (active),-62.3% (active),-88.9% (active),-84% (active),-92.2% (active),-90% (active),-69.1% (active),
COC(=O)[C@]12CC[C@@H](C)[C@H](C)[C@@H]1C1=CC[C@@H]3[C@@]4(C)C[C@@H](OC(C)=O)[C@H](OC(C)=O)[C@@](C)(COC(C)=O)[C@@H]4[C@H](O)C[C@@]3(C)[C@]1(C)CC2,17.5%,2.17% (active),34.6%,15.6%,4.06% (active),31.2%,-2.94% (active),7.91% (active),15%,-76% (active),20.3%,8.42% (active),5.25% (active),18.1%,-22.1% (active),23.4%,7.96% (active),15.4%,14.2%,
O=C(CCCCCn1c2ccccc2c2c3c(c4c5ccccc5[nH]c4c21)C(=O)N(O)C3=O)N1CCOCC1,52%,19.1%,74.4%,11.6%,35.8%,89.8%,9.19% (active),91.4%,80.3%,62%,69.6%,33.6%,113%,48.2%,56%,47.4%,28.5%,35.6%,38.6%,
COc1cccc(-c2nn(-c3ccccc3)cc2-c2ccnc(NCCCNS(=O)(=O)c3ccccc3)c2)c1,44.3%,35.1%,59.3%,64.3%,31.8%,18.9%,31.1%,35.8%,43.2%,17.1%,52%,9.59% (active),68.7%,20.6%,36.4%,47.1%,16.8%,57.5%,29.9%,
COC(=O)[C@@H]1[C@H]2C[C@H]3c4[nH]c5cc(OC)ccc5c4CCN3C[C@@H]2C[C@H](OC(=O)/C=C/c2ccnc(OC)c2)[C@H]1OC,86.4%,89.3%,83.2%,87%,102%,22.5%,73.3%,89%,91.2%,76.3%,91.8%,99.3%,67.6%,-54.6% (active),92.4%,84.1%,,90.1%,93.2%,78.3%
O=C1c2ccccc2C(=Cc2ccccc2)c2ccccc21,2.92% (active),38.7%,66.8%,21.3%,-6.75% (active),51.7%,-25.4% (active),19.8%,-15.9% (active),-21.1% (active),-21.3% (active),8.16% (active),41.6%,-20.7% (active),-1.26% (active),10.6%,,-26.2% (active),-20.5% (active),15.7%
